High-throughput results (PubChem BioAssay)
KB-3-1 tox: qHTS assay for MDR1-selective chemotherapeutics: Primary screen using the parental adenocarcinoma cell KB-3-1; KB-3-1 viability, CellTiter-Glo ATP luminescence, 72 h; Potency, µM (highest dose often 46.1 µM), hits mostly cytotoxic; 400,000 tested, 1.4% active; further: nearly all actives have a fitted effect of over 60% in size
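Using CellTiter-Glo luminescence, growth of non-resistant KB-3-1 adenocarcinoma cells is assessed 72 h after pin-tool compound addition at 37 °C. Normalized responses across the concentration series yield fitted curves.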
IL1B secr inh: qHTS for Inhibitors of Inflammasome Signaling: IL-1-beta AlphaLISA Primary Screen | THP-1 LPS/ATP IL-1B secretion, AlphaLISA, 16 h; active compounds read low | activity change, % at 57.5 µM | 360,000 tested, 4.7% active; in the data active means activity change below about -50%; inconclusive means mostly about -30% to -49%
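Secreted IL-1B measured by AlphaLISA bead assay after 16 h compound exposure of THP-1 cells; compounds (final up to 57.5 uM) added 1 h before LPS (250 ng/mL) and ATP (1.25 mM) stimulation; lower signal means less secretion.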
HT1080NT lethal: qHTS for induction of synthetic lethality in tumor cells producing 2HG: qHTS for the HT-1080-NT fibrosarcoma cell line. HT-1080-NT fibrosarcoma viability, CellTiter-Glo ATP luminescence, 48 h. Potency, µM (doses to about 46.1 µM), most hits filed as cytotoxic. 360,000 tested, 1.6% active. AID 686970, 2013;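 further: NT is the 2HG producing partner of a matched IDH1 knockdown line; nearly all actives have a fitted effect of over 55% in size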
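Luminescent CellTiter-Glo readout after 48 hours of compound exposure at 37 degrees C defined viability of HT-1080-NT cells. Activity was normalized to DMSO wells and cell-free media wells; concentration-response curves were fitted and assigned curve classes.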
KB-V1 cytotox: qHTS assay for MDR1-selective chemotherapeutics: Primary screen using the drug-selected MDR subline cells KB-V1. 400,000 tested, 3.4% active. Potency, µM (series often up to 46.1 µM), most hits filed as cytotoxic. AID 1347076, 2019. KB-V1 MDR cells viability, CellTiter-Glo, 72 h; further: nearly all actives have a fitted effect of over 60% in size
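Readout: CellTiter-Glo luminescence, 10 min after addition. Cells: KB-V1 MDR subline, 72 h at 37 degrees C with compound. Analysis: corrected, normalized data fitted to concentration-effect curves.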
HT1080 IDH1KD tx: qHTS for induction of synthetic lethality in tumor cells producing 2HG: qHTS for the HT-1080-IDH1KD cell line. HT-1080 IDH1 knockdown viability, ATP luminescence, 48 h. 360,000 tested, 2% active. Potency, µM (titrated, usually from 46.1 µM), actives largely listed as cytotoxic. AID 686971, 2013
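IDH1KD HT-1080 cells, 750/well, RPMI + 5% FBS; compound pinned after 2 h settling; 48 h, 37 °C; CellTiter-Glo luminescence; % activity normalised to DMSO and no-cell wells; curves fitted, classed by r2 and efficacy.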
Numbers stand for hits; i = inactive; ? = inconclusive; nt = no result shown; [ ] = dose if it differs, or a comment. Only some compounds are listed: those with a hit (about 8.8% of all), similar ones and a draw of the others. Unless noted, the call rests on the fitted dose curve; in most records, active means well fitted curve in the direction sought with a large enough effect; inconclusive means small, poorly fitted or top-dose-only effect, or another doubt; inactive means no such curve, though single readings can be large; an effect the other way counts as inactive or inconclusive.

SMILES	KB-3-1 tox	IL1B secr inh	HT1080NT lethal	KB-V1 cytotox	HT1080 IDH1KD tx
CSc1ccc(S(=O)(=O)N(C)Cc2ccccc2)cc1	i	i	i	i	i
Cc1cc(Cl)c(OCCOCCN2CCCC(C)C2)c(Br)c1 (configuration not stated)	i	i	18µM	?	?
COC(=O)c1cccc(NC(=O)c2ccco2)c1	i	i	i	i	i
COc1ccc(Cl)cc1NS(=O)(=O)c1cccc(C(=O)NC2CC2)c1	i	i	i	18µM	i
CCC(=O)Nc1cc(C(=O)OCc2ccc(C(=O)Oc3ccccc3)cc2)ccc1C	i	i	i	i	i
CCC[n+]1c(/C=C/c2c(OC)cc(OC)cc2OC)ccc2ccccc21	1.3µM	nt	nt	i	nt
O=C1C=CC(O)(c2cc(=O)c3c(O)cc(O)cc3o2)C=C1	?	-103.9	7.31µM	5.8µM	7.31µM
Cc1ccc(CNC(=O)c2ccc(OCC3CCCO3)cc2)cc1 (configuration not stated)	i	i	i	i	i
COc1ccccc1NC1=C(Cl)C(=O)OC1OC(=O)c1ccco1 (configuration not stated)	i	i	20.6µM	i	?
CC(=O)Nc1nonc1-c1nnc(SCC(=O)Nc2cc(C)cc(C)c2)n1-c1ccccc1	i	nt	nt	i	nt
CSCCNC(=O)C1(C)CCN1C(=O)c1cc(C)n(C)n1 (configuration not stated)	i	i	i	i	i
O=C1c2ccccc2C(=O)c2c1ccc1c(=O)n(C3CCCCC3)[nH]c21	?	i	i	10.3µM	i
COc1ccc(NC(=O)[C@@H]2O[C@H](CO)[C@H](O)[C@H](O)[C@H]2O)cc1F	i	i	i	i	i
CCN1/C(=C/C=C/c2oc3ccc(-c4ccccc4)cc3[n+]2CC)Oc2ccc(-c3ccccc3)cc21	9.2µM	-107	2.6µM	15µM	0.92µM
COc1ccc(C2=NN(C(=O)c3cccs3)C(c3ccccc3O)C2)cc1 (configuration not stated)	i	-59	i	i	i
CN(C(=O)c1ccc(NC(=O)Cc2ccc(NC(=O)C3CCN(C(=O)C4CCCC4)CC3)cc2)cc1)C1CC1	?	-71.1	i	i	i
O=S(=O)(CCN1C=CC(C(F)(F)F)=NCC1)c1ccc(Cl)cc1Cl	i	-67.6	i	i	i
CC(OC(=O)c1ccccc1NCCO)C(=O)NC1CCCCC1C (configuration not stated)	i	i	i	9.2µM	i
CCn1c(SCC(=O)N2CCN(c3ccc(F)cc3)CC2)nnc1-c1ccncc1	i	i	i	18µM	i
O=C(/C=C/c1ccc([N+](=O)[O-])o1)Nc1cccc([S+](=O)([O-])Nc2ccccc2F)c1	i	nt	nt	i	nt
CCN(CC)CCCNC(=O)CCn1nc(-c2ccccc2)ccc1=O	i	i	i	?	i
Cc1sc2ccccc2[n+]1CCC[n+]1c(C)sc2ccccc21	i	nt	nt	i	nt
Cc1cc(/C=N/n2cnnc2)c(C)n1-c1ccc(OCc2ccc(Cl)cc2Cl)cc1	7.31µM	-80.2	23.1µM	5.17µM	i[9.24 µM]
CCN(C(=O)CSc1nnc(-c2ccc3c(c2)OCO3)o1)C1CCS(=O)(=O)C1 (configuration not stated)	i	i	i	?	i
CN(C(=O)c1cccc(NC(=O)Cc2ccc(NC(=O)C3CCCN(C(=O)CCc4ccccc4)C3)cc2)c1)C1CCCC1 (configuration not stated)	6.51µM	i	i	i	i
NC(=O)c1sc2nnc(-c3ccccc3)c(-c3ccccc3)c2c1N	?	i	i	i	i
COC(=O)[C@@]12C[C@@H](CC(=O)N3CCN(C(=O)c4ccco4)CC3)C(=O)N(Cc3cccc4ccccc34)C1=CCC(C)(C)C2	?	?	?	23µM	21µM
CCN(CC)CCOC(=O)c1ccc(NC(=O)Cn2ncc3c2-c2cc(C)ccc2OC3)cc1	i	nt	nt	?	nt
CC(C)CCNC(=O)[C@@H](Cc1ccccc1)NC(=O)CC[C@H]1O[C@@H](n2ccc(=O)[nH]c2=O)[C@H](O)[C@@H]1O	i	i	i	i	i
Cc1cccn2cc(CSc3ccccc3N)nc12	i	i	i	13µM	i
